# Experimental data: ChEMBL document CHEMBL3988442, “University of Dundee, Small-Polar-MMV Screening Library” (2021)
# The whole screen tested about 69,000 compounds, of which about 420 (0.61%) showed an effect of 50% or more. The entries come from a sample that favours strong results as a whole.
# Molecular target: T1, Histidine--tRNA ligase (Leishmania infantum) (UniProt A4I591)
# T1 sequence (whole entry): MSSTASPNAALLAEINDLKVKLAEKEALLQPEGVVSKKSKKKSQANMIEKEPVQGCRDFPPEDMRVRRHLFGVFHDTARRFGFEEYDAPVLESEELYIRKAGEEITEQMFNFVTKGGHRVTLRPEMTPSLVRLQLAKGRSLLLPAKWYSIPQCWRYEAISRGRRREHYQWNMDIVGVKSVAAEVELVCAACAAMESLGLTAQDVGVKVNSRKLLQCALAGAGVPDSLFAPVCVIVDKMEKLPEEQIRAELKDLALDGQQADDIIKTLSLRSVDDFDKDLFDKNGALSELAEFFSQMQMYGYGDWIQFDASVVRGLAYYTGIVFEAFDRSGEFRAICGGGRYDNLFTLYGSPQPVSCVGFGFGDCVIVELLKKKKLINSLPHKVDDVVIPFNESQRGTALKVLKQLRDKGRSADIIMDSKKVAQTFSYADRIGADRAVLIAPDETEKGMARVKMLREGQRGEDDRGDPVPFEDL
# Test: Leishmania infantum Histidine tRNA synthetase (LdHisRS)
# Type: functional
# Design: scale not given: in the data most compounds retested in dose-response had high values
# Details: 30 µM
row,SMILES,Percent Effect [%]
1,Cc1cnc(N2CC[C@@H]3O[C@@H](COCc4ccccn4)CC[C@@H]32)nc1,13
2,CCOc1cc(N2CCN(C(=O)c3ccc(OC)cc3)CC2)nc(C)n1,5.98
3,O=C(NC[C@@]1(COc2cnccn2)C[C@@H](O)[C@@H](O)C1)C1CCCC1,18.9
4,CN(C)CCn1c(=O)oc2ccc(NC(=O)CC(C)(C)C)cc21,37.9
5,Cc1csc(C2(NCc3csc(C4CC4)n3)CCCC2)n1,8.6
6,c1csc(N2[C@H](Cn3cncn3)C[C@@H]3CNCC[C@@H]32)n1,-6.84
7,Cc1cc(CN2CCc3nn(C)c(=O)cc3C2)on1,103
8,O=C(Nc1cccnc1)C1Cc2nc(-c3ccsc3)sc2N1CC1CC1 (stereo unspecified),62.5
9,COc1ccc(-c2nc(CN3CCc4c(ncn4C)C3)cs2)cc1,57.5
10,CCC1CN(CC(=O)NCCN2CCCCC2)c2ccccc2S1 (stereo unspecified),27.2
11,CCN1C(=O)CC[C@@H]2N(C(=O)CCn3nccc3C)CCCC[C@@]21C,15.7
12,Cc1noc(C(C)Nc2ccc3c(c2)CCC3)n1 (stereo unspecified),9.38
13,COCCN1C(=O)CO[C@H]2CN(Cc3cccc(OC)c3F)C[C@@H]21,8.25
14,CN(C)CC1CN(Cc2coc(-c3cccs3)n2)CCO1 (stereo unspecified),14.9
15,O=C(c1ccccc1)N1C[C@@H]2CCCO[C@@H]2[C@H](N2CCOCC2)C1,17.5
16,CC(C)CNC(=O)[C@H]1C[C@@H]2CN(C(=O)NCC3CCCCC3)C[C@H]1O2,17.2
17,CC(C)(C)CC(=O)Nc1ccccc1SCC(N)=O,9.57
18,CN1CCN(Cc2nnc(C3CCN(C(CO)CO)CC3)n2C)CC1,80.7
19,CCn1nc2c(cc1=O)CN(Cc1nc(-c3cccnc3)no1)CC2,14.7

row,SMILES,Percent Effect [%]
1,CCC[C@@H]1CN(C(=O)c2ccccc2C(C)=O)C[C@H]1N(C)C,8.57
2,CSc1nc(N)cc(N2C[C@@H]3CC[C@H](C2)N(CC2CC2)C3=O)n1,24.7
3,COc1cc(N2C[C@H]3CCC[C@@H](CN4CCOCC4)[C@H]3C2)ncn1,17.4
4,COCCN1CCO[C@@H]2CN(C(=O)COc3ccc(C)cc3)C[C@@H]2C1,10.3
5,COc1cccc(CN2C[C@@H]3CC[C@@](O)(c4ccccn4)[C@@H]3C2)c1OC,0
6,COc1ccc(CN2C[C@@H]3COC[C@]3(CN(C)C)C2)cc1,17.6
7,Cc1ccc(C(=O)N2C[C@@H]3CCCO[C@@H]3[C@H](N(C)Cc3ccco3)C2)o1,3.23
8,Cn1nc2c(cc1=O)CN(CC(=O)Nc1ccc(Cl)cn1)CC2,103
9,CC(C)CS(=O)(=O)N1C[C@H]2C[C@H](C(=O)NCc3ccccc3)[C@@H](C1)O2,5.83
10,CC(C)c1nc(CN2CCCCC2)cs1,0
11,COCCN1C(=O)[C@H]2CC[C@@H]1CN(S(=O)(=O)c1cccc(Cl)c1)C2,0
12,Cc1occc1C(=O)N1C[C@@H]2[C@@H](C1)OCC(=O)N2Cc1cccnc1,11.5
13,CC(C)NC(=O)N1CC[C@@H]2CN(Cc3ccccc3)S(=O)(=O)[C@@H]2CC1,1.5
14,Cn1cc(NC(=O)C2CC(c3ccccc3)C2)ccc1=O (stereo unspecified),71.3
15,CN(C)C[C@H]1OC[C@@H]2CN(C(=O)NCc3cccc(F)c3)CC[C@@H]21,0
16,c1ccc2c(c1)CN(c1ncnc3c1CCNC3)CCO2,16.1
17,O=C(c1ccnnc1)N1C[C@@H](OCc2cccnc2)[C@H]2OCCC[C@H]21,22.9
18,CC(C)CN1C[C@@H]2OCC(=O)N(c3ccccc3)[C@@H]2C1,21.6
19,Cc1cnccc1NCCNC1CCSCC1,17.1

row,SMILES,Percent Effect [%]
1,CC(C)=CCN1CCN(Cc2nccn2C)[C@H]2CS(=O)(=O)C[C@H]21,11.2
2,Cc1ccc(N2CC3(CCN(c4nccs4)C3)C2)nn1,9.52
3,O=C(C1CCOCC1)N1CCO[C@H]2[C@H](Oc3ccccn3)CC[C@@H]21,-1
4,CN(C)C[C@@H]1C[C@@H]2CN(C(=O)c3ccoc3)CC[C@@H]2N1CC1CC1,7.32
5,CC(=O)Nc1ccc2nc(CN(C)Cc3snnc3C)ccc2c1,61.2
6,O=C1[C@@H]2CN(c3ncccc3Cl)C[C@]2(C(=O)O)CN1CC1CC1,3.28
7,CCn1nc(C)c(CN(CCOC)C(=O)c2ccccc2N(C)C)c1C,21.7
8,CC1=N[C@@]2(CC[C@@H]3CN(S(=O)(=O)N(C)C)C[C@@H]32)C(=O)N1CC(C)C,9.02
9,COc1ccc(CN2CCCC2)cc1Oc1ccc2c(c1)CC(CN)O2 (stereo unspecified),25.8
10,O=C1CC(c2ccc(C(=O)O)cc2)c2ncn(-c3ccc(Cl)cc3)c2N1 (stereo unspecified),55
11,Cc1cc(CN2CCc3nn(C)c(=O)cc3C2)no1,45.5
12,Cn1cc(C(=O)N2CCCC2c2ccc3c(c2)OCO3)ccc1=O (stereo unspecified),12.1
13,COc1nccnc1-c1cc(NC2CCNCC2)nc2[nH]ccc12,55.3
14,Cc1cnc(C(=O)N(CCN(C)C)Cc2ccc(Cl)cc2)cn1,24
15,Cc1ccc2[nH]c(CO[C@H]3CN(C(=O)C4CC4)C[C@H]3F)nc2c1,4.05
16,Cn1cc(NS(=O)(=O)c2ccc(OC(F)(F)F)cc2)ccc1=O,82
17,O=C(Cc1cccc(F)c1)N1C[C@H]2CN(Cc3ccccn3)C[C@H]2C1,15.4
18,CC(=O)N1C[C@@H]2CC[C@H](C1)N(Cc1ccc(Cn3cccn3)cc1)C2,14.2
